Consider seven compounds from PubChem BioAssay (NCATS).

In assay [1] the target is Lysosomal acid glucosylceramidase (Homo sapiens) (UniProt P04062). In words: Glucocerebrosidase-p2 (AID 348; in the data active = potency below about 10 µM; also: potency is read from the fitted curve at half-maximal effect). Particulars: purified GBA, blue fluorogenic substrate, 40 min. A digest of the protocol:
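Normal human glucocerebrosidase (0.2 nM) with blue fluorogenic substrate (80 uM final) in citrate/phosphate pH 5.9 with 10mM sodium taurocholate, 0.01% tween-20; 40 min RT, NaOH/glycine stop; fluorescence Ex 365/Em 440; AC50 from a titration from 0.6 nM upwards.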

Assay [2] can be described thus: AP1 Signaling Pathway (AID 357).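 Also: ME-180 reporter cells stimulated with EGF at its EC50 level; % is scaled to controls: 0 for no effect and ±100 for the full control effect.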 Particulars: ME-180 AP-1-bla reporter, EGF-induced, beta-lactamase ratio, 5 h; at 7.69 µM (top of the series) unless noted. The essentials:
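Modulation of EGF-driven AP-1 transcription was assessed with a beta-lactamase reporter in ME-180 cells. Compound and EC50 EGF were co-incubated 5 hours at 37 °C before 2.5-hour CCF4 loading at room temperature and dual-emission reading.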

Assay [3] addresses Cytochrome P450 1A2 (Homo sapiens) (UniProt P05177). Briefly: p450-cyp1a2 (AID 410; calls by dose curve; also: potency is read from the fitted curve at half-maximal effect;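 as to activity change, negative = inhibition: -100% = full effect of reference inhibitor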). Particulars: recombinant CYP1A2, luciferin-ME demethylation, luminescence; series mostly up to 57 µM. A digest of the protocol:
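Luminescent demethylation readout: Luciferin-ME (100uM, equal to Km) turned over by 20nM CYP1A2 for 60 min at room temperature after NADPH regeneration addition, following 10 min compound preincubation. Normalization used 57 uM furafylline as full inhibition.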

A short description of assay [4]: NFAT Signaling Pathway (AID 444).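 Also: carbachol stimulus at about its EC50 of 1 µM final; % is scaled to controls: 0 for no effect and ±100 for the full control effect.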 Particulars: Jurkat NFAT-bla M1, carbachol, beta-lactamase ratio, 5 h; at 7.69 µM (top of the series) unless noted. A digest of the protocol: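 Read-out: CCF4 FRET ratio (460 nm/530 nm) after 1 h RT dye loading, used for %activity and AC50 from titration series. Cells: Jurkat NFAT-β-lactamase/M1 line, treated with compound plus 1 uM carbachol for 5 h, 37 °C.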

Assay [5] in a line: Stat Signaling Pathway (AID 446).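 Also: ME-180 cervical cancer cells given 40 pM IL-6 alongside compound; SIE-controlled beta-lactamase reporter measured as 460/530 nm FRET emission ratio; % is scaled to controls: 0 for no effect and ±100 for the full control effect.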 Particulars: ME-180 (cervical carcinoma) SIE beta-lactamase reporter, IL-6 stimulated, 5 h; at 7.69 µM (top of the series) unless noted. The essentials: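 Overnight-plated ME-180 cells bearing a STAT Inducible Element beta-lactamase reporter; 5 h co-exposure to compound and 40 pM IL-6; values normalized to 300 pM IL-6 and 125 nM JAK inhibitor controls.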
Assay [6] has as its target Glucocorticoid receptor (Homo sapiens) (UniProt P04150). In words: GR-EFC Redistribution (AID 451; calls by dose curve; also: potency is read from the fitted curve at half-maximal effect). Particulars: CHO-K1 GR-EFC translocation, beta-gal luminescence, 2 h. A digest of the protocol: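 Translocation of GR-ED fusion to nuclear EA restores b-gal, read by luminescence after 1 h room-temperature detection. Engineered CHO-K1 biosensor cells, 1,000/well, exposed 2 h at 37 C to titrations up to 46 uM final.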

For assay [7], the target named is Mitogen-activated protein kinase 10 (Mus musculus) (UniProt Q61831). Briefly: JNK3 AlphaScreen Assay (AID 530).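 Also: kinase came from lysate of stimulated human HepG2 cells; signal reports phosphorylation of biotinylated GST-cJun 1-79 at Ser73 with 10 µM ATP; % is scaled to controls: 0 for no effect and ±100 for the full control effect.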 Particulars: JNK3 lysate, c-Jun phosphorylation; series mostly up to 57.1 µM. The essentials:
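qHTS titrations with 15 min compound pre-incubation before adding ATP (10 uM final). Read-out: AlphaScreen of Ser73-phosphorylated biotin-GST-cJun using HepG2 lysate JNK3 activated by IL-1β and TNFα.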

Assay [8] concerns the target 3',5'-cyclic-AMP phosphodiesterase 4B (Homo sapiens) (UniProt Q07343). In words: qHTS Assay for Inhibitors of PDE-IV (AID 607; active = well fitted activation curve with a large enough effect in the main read-out, with a control signal flat, not every such curve was filed as active; also: % of control where 0% means no effect). Particulars: HEK293 ACTOne CNG channel cells, membrane potential fluorescence; series mostly up to 22.9 µM. The essentials: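 Live HEK293 cells with a modified cyclic nucleotide-gated (CNG) channel report intracellular cAMP via membrane-potential dye fluorescence (ex 535/em 590 nm). Endogenous PDE-IV was targeted. Compounds were tested at up to 22.9 uM final; RO 20-1724 100 uM served as control.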

Assay [9] concerns the target Cytochrome P450 3A4 (Homo sapiens) (UniProt P08684). In words: qHTS Assay for Inhibitors and Substrates of Cytochrome P450 3A4 (AID 884; active = well fitted curve in the direction sought with a large enough effect; an effect the other way counts as inactive or inconclusive; also: % is scaled to controls: 0 for no effect and ±100 for the full control effect; nearly all actives have a fitted effect of over 50% in size). Particulars: recombinant CYP3A4, Luciferin-PPXE luminescence; series mostly up to 57.1 µM. A digest of the protocol: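 Luminescent readout of luciferin produced by CYP3A4 (20 nM) dealkylation of Luciferin-PPXE, 25 uM (its KM). NADPH-driven reaction ran 60 min at RT after 10 min compound preincubation; data scaled to 57 uM ketoconazole as 100% inhibition.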
Background: In qHTS, concentration-response curves come from the screen itself.

The target is the same in assay [10]. Briefly: qHTS Assay for Activators of Cytochrome P450 3A4 (AID 885; active = well fitted curve in the direction sought with a large enough effect; an effect the other way counts as inactive or inconclusive; also: potency is read from the fitted curve at half-maximal effect; nearly all actives have a fitted effect of over 65% in size). Particulars: recombinant CYP3A4, Luciferin-PPXE luminescence, 60 min; series mostly up to 57.1 µM. The essentials:
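Using 20nM recombinant human CYP3A4 in potassium phosphate (200mM), substrate Luciferin-PPXE at 25uM, luminescent luciferin detection followed a 60-min RT NADPH reaction; data scaled to 57 uM ketoconazole.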

A short description of assay [11]: Primary qHTS for small molecule stabilizers of the endoplasmic reticulum resident proteome: Secreted ER Calcium Modulated Protein (SERCaMP) assay (AID 1508630; active = well fitted curve in the direction sought with a large enough effect; an effect the other way counts as inactive or inconclusive; also: % is scaled to controls: 0 for no effect and ±100 for the full control effect). Particulars: SH-SY5Y GLuc-SERCaMP (Gaussia luciferase released on ER calcium loss) secretion, thapsigargin, luminescence; series mostly up to 38.4 µM. A digest of the protocol: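 The SH-SY5Y reporter protocol was run at 3 concentrations up to 38.3 uM (primary) or 11 concentrations (follow-up): 16 h compound, 100 nM thapsigargin for 4 h, then extracellular luciferase luminescence.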

In assay [12] the target is Cytochrome P450 2C9 (Homo sapiens) (UniProt P11712). In words: qHTS Assay for Inhibitors and Substrates of Cytochrome P450 2C9 (AID 883; active = well fitted curve in the direction sought with a large enough effect; an effect the other way counts as inactive or inconclusive; also: % is scaled to controls: 0 for no effect and ±100 for the full control effect; nearly all actives have a fitted effect of over 60% in size). Particulars: recombinant CYP2C9, luciferin-H luminescence, 60 min; series mostly up to 57.1 µM. The essentials:
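Luminescent read-out of deoxyluciferin hydroxylation, normalized to 57uM sulphaphenazole (AC100). Reaction: 10nM enzyme, 100uM Luciferin-H (equal to KM), 25mM KPO4, 10 min compound preincubation, then 60 min with NADPH regeneration, both at 37C.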

Assay [13] has as its target Cytochrome P450 2D6 (Homo sapiens) (UniProt P10635). Briefly: qHTS Assay for Inhibitors and Substrates of Cytochrome P450 2D6 (AID 891; active = well fitted curve in the direction sought with a large enough effect; an effect the other way counts as inactive or inconclusive;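 also: luciferin methyl ether substrate demethylated by CYP2D6 with NADPH regeneration; % is scaled to controls: 0 for no effect and ±100 for the full control effect; nearly all actives have a fitted effect of over 60% in size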). Particulars: recombinant CYP2D6, luciferin-ME EGE luminescence; series mostly up to 57.1 µM. The essentials:
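Luminescent read-out of luciferin formed by 5 nM human CYP2D6 demethylating 30 uM Luciferin-ME EGE (Km level) over 60 min at room temperature after NADPH regeneration addition. Data normalized to full inhibition by 1.43 uM quinidine.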

Assay [14] has as its target Cytochrome P450 2C19 (Homo sapiens) (UniProt P33261). Briefly: qHTS Assay for Inhibitors and Substrates of Cytochrome P450 2C19 (AID 899; active = well fitted curve in the direction sought with a large enough effect; an effect the other way counts as inactive or inconclusive; also: % is scaled to controls: 0 for no effect and ±100 for the full control effect; nearly all actives have a fitted effect of over 60% in size). Particulars: recombinant CYP2C19, luciferin-H EGE luminescence; series mostly up to 57.1 µM. The essentials:
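Luminescence readout of luciferin formed from 10uM Luciferin-H EGE (KM level) by 5 nM CYP2C19 in 50mM KPO4. 60 min NADPH-driven reaction at 37C after 10 min compound preincubation; data scaled to 57uM ketoconazole inhibition.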

SMILES strings stand for the structures. A number with no mark means an inactive call. Records with an inconclusive call do not appear. Active and inactive are the calls of the source. Unless noted, calls follow the shape of the dose curve; as a rule, active = well fitted curve in either direction with a large enough effect (not every such curve was filed as active); inconclusive = small, poorly fitted or top-dose-only effect, or another doubt; inactive = flat fitted curve, though single readings scatter.

Sequence of Lysosomal acid glucosylceramidase (Homo sapiens) (P04062 whole entry, looked up): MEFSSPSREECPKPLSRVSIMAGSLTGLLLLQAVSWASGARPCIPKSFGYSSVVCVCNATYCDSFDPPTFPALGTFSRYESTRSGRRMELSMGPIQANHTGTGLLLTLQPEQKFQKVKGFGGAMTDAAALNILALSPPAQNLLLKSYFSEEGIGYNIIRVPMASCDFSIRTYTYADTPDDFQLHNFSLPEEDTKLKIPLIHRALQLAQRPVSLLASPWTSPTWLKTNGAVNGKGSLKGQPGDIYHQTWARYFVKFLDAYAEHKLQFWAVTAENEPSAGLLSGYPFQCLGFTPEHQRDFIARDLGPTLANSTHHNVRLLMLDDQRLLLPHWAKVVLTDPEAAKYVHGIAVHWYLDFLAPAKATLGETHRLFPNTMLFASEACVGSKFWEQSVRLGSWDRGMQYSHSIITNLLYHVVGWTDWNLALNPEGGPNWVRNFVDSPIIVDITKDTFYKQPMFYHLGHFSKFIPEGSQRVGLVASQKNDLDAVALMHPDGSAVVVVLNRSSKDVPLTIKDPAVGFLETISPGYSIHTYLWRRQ
Sequence of Glucocorticoid receptor (Homo sapiens) (P04150 whole entry, looked up, the tested form may be a part): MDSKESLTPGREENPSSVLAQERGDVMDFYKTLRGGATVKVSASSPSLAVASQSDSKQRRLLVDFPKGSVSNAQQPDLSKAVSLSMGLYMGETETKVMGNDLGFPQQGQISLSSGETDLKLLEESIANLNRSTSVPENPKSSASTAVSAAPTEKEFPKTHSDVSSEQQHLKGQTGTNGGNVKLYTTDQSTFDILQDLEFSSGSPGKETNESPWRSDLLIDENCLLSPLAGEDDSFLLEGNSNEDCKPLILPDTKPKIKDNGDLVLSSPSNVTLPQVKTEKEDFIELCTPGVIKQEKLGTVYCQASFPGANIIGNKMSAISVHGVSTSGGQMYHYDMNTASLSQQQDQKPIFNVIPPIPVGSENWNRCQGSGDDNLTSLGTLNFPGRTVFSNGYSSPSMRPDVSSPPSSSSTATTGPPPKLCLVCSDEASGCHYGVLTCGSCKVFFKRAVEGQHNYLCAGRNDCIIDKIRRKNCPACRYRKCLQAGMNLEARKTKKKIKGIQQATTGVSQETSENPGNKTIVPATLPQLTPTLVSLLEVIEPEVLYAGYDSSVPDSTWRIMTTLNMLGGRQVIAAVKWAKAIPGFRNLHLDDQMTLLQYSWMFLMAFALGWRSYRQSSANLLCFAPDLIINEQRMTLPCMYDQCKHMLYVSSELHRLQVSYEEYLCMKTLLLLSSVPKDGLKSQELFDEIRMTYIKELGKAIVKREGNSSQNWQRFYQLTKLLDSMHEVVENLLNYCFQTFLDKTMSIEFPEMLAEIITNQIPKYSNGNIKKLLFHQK
Sequence of 3',5'-cyclic-AMP phosphodiesterase 4B (Homo sapiens) (Q07343 whole entry, looked up): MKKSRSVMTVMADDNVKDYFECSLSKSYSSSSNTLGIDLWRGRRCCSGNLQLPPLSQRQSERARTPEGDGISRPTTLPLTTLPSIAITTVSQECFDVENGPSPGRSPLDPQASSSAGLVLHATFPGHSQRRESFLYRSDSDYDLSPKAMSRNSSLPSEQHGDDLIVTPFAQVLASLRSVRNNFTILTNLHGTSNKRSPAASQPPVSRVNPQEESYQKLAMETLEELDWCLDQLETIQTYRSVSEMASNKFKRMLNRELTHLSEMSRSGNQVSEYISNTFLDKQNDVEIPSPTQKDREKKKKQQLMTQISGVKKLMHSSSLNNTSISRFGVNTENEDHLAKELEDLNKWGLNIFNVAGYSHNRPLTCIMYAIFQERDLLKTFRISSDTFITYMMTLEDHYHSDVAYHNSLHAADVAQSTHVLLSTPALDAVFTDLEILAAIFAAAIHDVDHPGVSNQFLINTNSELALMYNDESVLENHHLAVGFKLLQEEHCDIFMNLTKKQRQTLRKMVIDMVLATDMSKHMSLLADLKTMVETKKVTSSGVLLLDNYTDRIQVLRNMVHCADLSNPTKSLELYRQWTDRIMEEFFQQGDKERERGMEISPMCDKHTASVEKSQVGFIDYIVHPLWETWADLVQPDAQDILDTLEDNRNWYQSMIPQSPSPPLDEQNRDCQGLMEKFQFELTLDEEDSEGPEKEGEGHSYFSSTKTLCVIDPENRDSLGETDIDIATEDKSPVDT
Sequence of Cytochrome P450 1A2 (Homo sapiens) (P05177 whole entry, looked up): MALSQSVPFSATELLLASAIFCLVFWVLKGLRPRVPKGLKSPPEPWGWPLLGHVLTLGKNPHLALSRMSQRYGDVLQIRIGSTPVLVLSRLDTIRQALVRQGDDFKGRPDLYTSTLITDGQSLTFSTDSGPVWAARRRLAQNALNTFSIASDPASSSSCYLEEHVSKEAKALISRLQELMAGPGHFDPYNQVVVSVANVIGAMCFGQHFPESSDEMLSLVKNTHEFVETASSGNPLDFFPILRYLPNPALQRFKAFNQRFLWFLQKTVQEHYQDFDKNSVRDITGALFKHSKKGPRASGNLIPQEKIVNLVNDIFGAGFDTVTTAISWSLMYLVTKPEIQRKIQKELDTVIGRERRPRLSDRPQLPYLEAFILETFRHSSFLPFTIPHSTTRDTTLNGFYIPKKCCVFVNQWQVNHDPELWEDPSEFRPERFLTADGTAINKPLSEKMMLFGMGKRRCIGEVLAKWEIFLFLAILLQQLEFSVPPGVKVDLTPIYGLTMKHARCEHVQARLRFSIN
Sequence of Cytochrome P450 3A4 (Homo sapiens) (P08684 whole entry, looked up): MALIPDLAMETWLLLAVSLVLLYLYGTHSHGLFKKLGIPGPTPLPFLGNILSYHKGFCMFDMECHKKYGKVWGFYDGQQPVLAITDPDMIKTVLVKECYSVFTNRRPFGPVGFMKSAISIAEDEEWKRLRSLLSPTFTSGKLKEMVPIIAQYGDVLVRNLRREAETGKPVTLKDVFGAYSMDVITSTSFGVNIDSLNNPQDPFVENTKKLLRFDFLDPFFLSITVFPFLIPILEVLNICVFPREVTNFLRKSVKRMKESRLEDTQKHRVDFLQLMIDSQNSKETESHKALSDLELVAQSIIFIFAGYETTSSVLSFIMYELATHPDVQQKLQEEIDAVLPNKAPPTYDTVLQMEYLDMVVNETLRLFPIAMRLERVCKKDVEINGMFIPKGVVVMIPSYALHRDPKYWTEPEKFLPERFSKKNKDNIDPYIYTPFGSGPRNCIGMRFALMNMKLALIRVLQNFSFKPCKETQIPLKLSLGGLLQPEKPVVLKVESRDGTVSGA
Sequence of Cytochrome P450 2C19 (Homo sapiens) (P33261 whole entry, looked up): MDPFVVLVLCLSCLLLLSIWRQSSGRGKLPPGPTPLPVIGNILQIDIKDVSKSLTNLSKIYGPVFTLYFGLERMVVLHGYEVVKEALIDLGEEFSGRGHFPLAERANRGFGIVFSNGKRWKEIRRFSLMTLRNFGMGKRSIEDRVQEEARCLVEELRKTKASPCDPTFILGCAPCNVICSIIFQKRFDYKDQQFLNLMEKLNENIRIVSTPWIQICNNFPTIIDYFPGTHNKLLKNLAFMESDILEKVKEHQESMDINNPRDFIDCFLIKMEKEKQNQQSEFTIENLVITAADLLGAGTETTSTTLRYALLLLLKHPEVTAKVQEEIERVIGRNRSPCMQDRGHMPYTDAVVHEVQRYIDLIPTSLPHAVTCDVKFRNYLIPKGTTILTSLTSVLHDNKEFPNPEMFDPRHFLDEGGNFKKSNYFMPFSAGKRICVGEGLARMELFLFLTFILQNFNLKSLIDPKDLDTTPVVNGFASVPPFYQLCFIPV
Sequence of Cytochrome P450 2C9 (Homo sapiens) (P11712 whole entry, looked up): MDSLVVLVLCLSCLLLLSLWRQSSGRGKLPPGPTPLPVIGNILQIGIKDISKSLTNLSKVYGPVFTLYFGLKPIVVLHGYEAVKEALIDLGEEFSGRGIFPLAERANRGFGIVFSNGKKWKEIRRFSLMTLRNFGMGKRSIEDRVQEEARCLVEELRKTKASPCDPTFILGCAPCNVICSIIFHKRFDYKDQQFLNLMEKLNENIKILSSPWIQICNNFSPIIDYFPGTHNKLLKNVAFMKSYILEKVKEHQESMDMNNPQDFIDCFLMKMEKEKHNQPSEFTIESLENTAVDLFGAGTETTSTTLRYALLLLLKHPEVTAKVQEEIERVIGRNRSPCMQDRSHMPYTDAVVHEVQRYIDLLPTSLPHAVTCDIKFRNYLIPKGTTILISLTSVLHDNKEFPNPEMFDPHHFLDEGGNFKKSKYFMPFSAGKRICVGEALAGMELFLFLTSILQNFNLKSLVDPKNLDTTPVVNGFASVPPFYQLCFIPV
Sequence of Cytochrome P450 2D6 (Homo sapiens) (P10635 whole entry, looked up): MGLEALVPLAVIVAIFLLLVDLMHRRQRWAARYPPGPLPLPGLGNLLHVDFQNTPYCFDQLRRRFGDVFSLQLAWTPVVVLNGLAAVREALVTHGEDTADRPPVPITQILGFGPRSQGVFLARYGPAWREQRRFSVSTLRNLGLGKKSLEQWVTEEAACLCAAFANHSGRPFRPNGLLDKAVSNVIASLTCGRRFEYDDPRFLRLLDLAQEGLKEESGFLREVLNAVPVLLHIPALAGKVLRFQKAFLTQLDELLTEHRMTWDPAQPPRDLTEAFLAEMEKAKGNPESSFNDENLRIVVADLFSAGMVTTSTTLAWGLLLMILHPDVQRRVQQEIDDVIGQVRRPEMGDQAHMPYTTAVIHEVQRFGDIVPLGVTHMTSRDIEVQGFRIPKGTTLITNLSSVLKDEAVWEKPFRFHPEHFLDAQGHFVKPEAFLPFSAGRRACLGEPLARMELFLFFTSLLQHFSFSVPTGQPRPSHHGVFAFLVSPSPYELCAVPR

`O=C(c1cccc(F)c1)N1CCC2(CC1)CN(c1ccc(-c3ccccc3)cc1)C2`: the figures for the Potency in assay [1], in assay [6] and in assay [10] were above 11.4 µM, above 46 µM and 2.51 µM (active), respectively. The activity change, negative = inhibition in [2] was 9.76%; in assay [4], -5.75%. Besides, the Potency entry in assay [3], in assay [7], in [8] and in assay [9] was “inactive” each time. Further, the activity, negative = inhibition in [5] is -20.4%. In addition, in assay [11], the result was inactive.

`Cc1noc(C)c1C(=O)N1CCC[C@@]2(CCN(Cc3ccc(C#N)cc3)C2)C1`: the Potency in assay [1] is above 11.4 µM; in assay [6], above 46 µM. Moreover, the figures for the activity change, negative = inhibition in [2] and in assay [4] were -6.54% and 17.1%, respectively. Besides, the Potency result in assay [3], in assay [7], in assay [8], in assay [12], in assay [9] and in assay [13] was “inactive” each time. The Potency entry in [14] is “inactive”. In addition, the activity, negative = inhibition in [5] is 6.11%. Besides, the result in [11] was inactive.

Consider `CC(=O)N1CCC2(CC1)CCN(c1ccc(-c3ccccc3)cc1)CC2`, for which the figures for the Potency in [1], in assay [3] and in assay [6] were above 11.4 µM, 10 µM (active) and above 46 µM, respectively. For the same compound, the activity change, negative = inhibition was 47.5% in assay [2] and -28% in [4]. Moreover, the activity, negative = inhibition in [5] was -16.9%. The Potency result in [7] and in assay [8] was “inactive” each time. For the same compound, the outcome in assay [11] was inactive.

As to `O=C(c1cnccn1)N1CCC2(CC1)CCN(c1ccccn1)CC2`, the values for the Potency in [1], in assay [6] and in assay [10] were above 11.4 µM, above 46 µM and 15.8 µM (active), respectively. Moreover, the activity change, negative = inhibition in [2] was -11.4%; in assay [4], -4.5%. In addition, the Potency entry in assay [3], in [7], in assay [8] and in assay [9] was “inactive” in each case. In addition, the activity, negative = inhibition in assay [5] is 3.98%. Further, in [11], the outcome was inactive.

For the compound `COC(=O)N1CCC2(CC1)CCN(c1ncccn1)CC2`, the Potency in assay [1] was above 11.4 µM; in [6], above 46 µM; in assay [10], 15.8 µM (active). The activity change, negative = inhibition in assay [2] is 3.11%; in assay [4] it was -23.4%. Further, the Potency result in assay [3], in assay [7], in [8] and in assay [9] was “inactive” throughout. The activity, negative = inhibition in assay [5] was -4.92%. In addition, the result in assay [11] was inactive.

Take `CS(=O)(=O)N1CCC2(CCN(Cc3nccs3)CC2)CC1`: the Potency in [1] was above 11.4 µM; in assay [6], above 46 µM. Also, the activity change, negative = inhibition in assay [2] is 3.17%; in assay [4], 9.85%. The Potency result in assay [3], in assay [7] and in [8] was “inactive” each time. In assay [5], the activity, negative = inhibition was -5.91%. Also, in assay [11], the result was inactive.

As for `O=C(c1cc(C(F)(F)F)cc(C(F)(F)F)c1)N1CCC2(CC1)CN(c1ncccn1)C2`, the Potency in assay [1] was above 11.4 µM; in assay [6], above 46 µM. The activity change, negative = inhibition in assay [2] was -14.3%; in assay [4] it was 31%. For the same compound, the Potency result in assay [3], in [7], in assay [8], in [12], in assay [13] and in [14] was “inactive” each time. Also, the activity, negative = inhibition in assay [5] was 1.12%. The outcome in assay [11] was inactive.
